Assay outcomes as filed in PubChem.
A selection: hits, their analogues and other compounds. The true share with any hit is near 1.1%.
HDAC3 inhib – blocks human histone deacetylase 3; O15379; recombinant HDAC3, fluorogenic peptide/trypsin coupled, fluorescence; inhibition, % at 8.3 µM; 320,000 compounds, 0.15% hits; AID 2718; in the data active = inhibition above about 26%, passing the limit was not always enough
Target sequence (O15379 whole entry, looked up): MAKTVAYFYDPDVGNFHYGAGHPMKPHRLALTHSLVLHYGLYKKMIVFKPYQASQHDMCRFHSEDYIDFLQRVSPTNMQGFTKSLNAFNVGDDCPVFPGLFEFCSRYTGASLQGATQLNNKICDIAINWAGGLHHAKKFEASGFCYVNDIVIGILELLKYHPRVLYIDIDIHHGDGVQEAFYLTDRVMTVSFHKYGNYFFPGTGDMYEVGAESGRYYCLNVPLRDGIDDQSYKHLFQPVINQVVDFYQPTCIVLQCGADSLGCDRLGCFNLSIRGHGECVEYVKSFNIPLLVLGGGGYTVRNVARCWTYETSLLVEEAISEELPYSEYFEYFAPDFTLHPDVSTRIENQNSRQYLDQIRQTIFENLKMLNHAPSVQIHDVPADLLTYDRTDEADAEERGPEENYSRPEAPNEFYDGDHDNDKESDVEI
Casp6 inh – blocks human caspase-6 cleavage activity. P55212. purified caspase-6, Z-VEID-R110 cleavage fluorescence. inhibition, % at 12.5 µM. 350,000 compounds, 0.53% hits. AID 686996;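 active = mean inhibition across replicates at least about 35%, with every replicate also reaching that limit, limit read from the data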
Target sequence (P55212 24-179 limits assumed): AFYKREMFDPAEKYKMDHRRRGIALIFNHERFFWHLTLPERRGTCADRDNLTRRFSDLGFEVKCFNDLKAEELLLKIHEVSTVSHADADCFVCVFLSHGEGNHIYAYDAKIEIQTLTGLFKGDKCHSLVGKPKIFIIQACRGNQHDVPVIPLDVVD
Target sequence (P55212 194-293 limits assumed): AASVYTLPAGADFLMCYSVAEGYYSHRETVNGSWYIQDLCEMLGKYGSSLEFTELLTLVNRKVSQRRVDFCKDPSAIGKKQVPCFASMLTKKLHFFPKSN
C-LANA FP – KSHV C-LANA DNA binding inhibition | MBP-C-LANA/FAM-LBS DNA binding, fluorescence polarization | inhibition, % at 9 µM | 340,000 compounds, 0.078% hits | AID 504423;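 active = highest replicate inhibition at or above 60% at 9 µM, even if other replicates fall short; inactive = all replicates below 60% inhibition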
N-glyco inh – blocks N-linked glycosylation in D54 reporter cells | D54 ERlucT glycosylation luciferase reporter, 24 h; percent of 100 nM tunicamycin response | reporter increase, % at 12.5 µM | 360,000 compounds, 0.23% hits | AID 588692;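 active = mean luciferase reporter signal, scaled so untreated is 0 and the glycosylation-blocking control 100, at or above a set limit in every replicate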;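 note: luciferase carries N-glycosylation sites so blocking glycosylation raises the light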
NSD2 HMT inh – NSD2 (human) methyltransferase inhibition | O96028 | NSD2 peptide methylation, AlphaScreen, 120 min | inhibition, % at 12.5 µM | 310,000 compounds, 0.54% hits | AID 743445; in the data active = inhibition above about 50%
Keap1-Nrf2 PPI – Keap1-Nrf2 (human) interaction inhibition. Q14145. Keap1 Kelch-Nrf2 peptide fluorescence polarization, 1536-well. inhibition, % at 9.4 µM. 340,000 compounds, 0.15% hits; in the data active = inhibition above about 12%;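 note: human Keap1 Kelch domain with fluorescein labeled Nrf2 9mer peptide probe; higher means more block of Keap1 binding to Nrf2 peptide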
DNA intercal 2 – counter-screen for C-LANA inhibitors: DNA intercalators | AC50, µM (titrated, usually from 35 µM) | AID 588364 | Acridine orange-DNA displacement, fluorescence polarization | 20 tested, under 10 active | shares compounds with C-LANA FP;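 active = signal drop with an AC50 no more than ten times the top valid dose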
Keap1 Kelch bind – binders of human Keap1 Kelch domain; shares compounds with Keap1-Nrf2 PPI; Keap1 Kelch thermal shift, delta Tm; hits give high values; max delta Tm, degrees C; 400 compounds, 8% hits; AID 651823; in the data active = max delta Tm above about 0.48 degrees C
Sypro dye melt – shifts Sypro Orange melt without protein, a false positive | Sypro Orange dye-only thermal melt, no protein, delta Tm; top dose 26 µM | 140 tested, under 10 active | shares compounds with Keap1-Nrf2 PPI | AID 651858 | delta Tm, degrees C (test concentration not listed);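 active = at highest dose tested, delta Tm positive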
AlphaScreen art – AlphaScreen assay artifact in NSD2 counter-screen. 1,500 compounds, 9.4% hits. shares compounds with NSD2 HMT inh. AlphaScreen artifact counterscreen, preloaded methylated H4 peptide. AID 1053174. AC35, µM (titrated, usually from 10 µM); call rule not given here
Numbers stand for hits; i = inactive; ? = inconclusive; nt = no result shown; + = active, no number.

SMILES | HDAC3 inhib | Casp6 inh | C-LANA FP | N-glyco inh | NSD2 HMT inh | Keap1-Nrf2 PPI | Keap1 Kelch bind | others
COc1ccc2c(c1)c1nc3ccccc3nc1n2CC(=O)OC(C)C | i | nt | i | i | i | 24 | i | Sypro dye melt=i
CCNc1ccc2noc3c2c1C(=O)c1ccccc1-3 | i | nt | 65 | i | i | 21 | 0.83
C[C@H](CO)N1C[C@H](C)[C@@H](CN(C)Cc2ccc(C(F)(F)F)cc2)Oc2c(NS(=O)(=O)c3cn(C)cn3)cccc2C1=O | nt | i | nt | nt | nt | nt | nt
C[C@H](CO)N1C[C@H](C)[C@H](CN(C)CC2CC2)Oc2ccc(NC(=O)CCCCCC(=O)Nc3ccccc3N)cc2C1=O | nt | i | nt | nt | nt | nt | nt
Cc1ccc(O)c(C(=O)c2cnn(-c3ccccc3)c2)c1 | i | nt | i | i | i | i | nt
O=C1N=c2ccc(Br)cc2=C1c1sc(=S)n(NS(=O)(=O)c2ccccc2)c1O | i | i | i | i | i | 53 | 2.7 | Sypro dye melt=i
O=C1NN(c2ccc(F)c(Cl)c2)C(=O)/C1=C\c1cccc(OC(=O)c2cccs2)c1 | i | nt | i | i | nt | i | nt
Cc1noc(C)c1S(=O)(=O)Nc1ccc2c(c1)C(=O)N([C@H](C)CO)C[C@H](C)[C@H](CN(C)S(=O)(=O)c1ccccc1)O2 | nt | i | nt | nt | nt | nt | nt
N#C[C@H]1[C@@H](c2ccc(C#Cc3cccc(F)c3)cc2)[C@H](CO)N1C(=O)C1CCC1 | nt | i | nt | nt | nt | nt | nt
CCOC(=O)c1ccc2ncc(C(=O)OCC)c(NCCN(C)C)c2c1 | i | i | i | i | nt | 14 | i | Sypro dye melt=i
CC(C)c1nnc(N2C(=O)C(O)=C(C(=O)c3cccs3)C2c2ccccc2)s1 (stereo unspecified) | nt | i | i | i | i | 20 | i
C[C@@H]1CN([C@@H](C)CO)C(=O)c2cc(C#CC3CCCC3)cnc2O[C@H]1CN(C)S(C)(=O)=O | nt | i | nt | nt | nt | nt | nt
CN(C)c1cccc2c1c(NC(=O)Nc1ccc(F)cc1F)nn2C | i | i | i | i | i | i | nt
C=CCOc1ccc(C=NNc2ccc(S(=O)(=O)Nc3ccccc3C(=O)O)cc2[N+](=O)[O-])cc1OC | i | i | i | i | i | 13 | 0.91
C[C@@H](NC(=O)C[C@H]1CC[C@H](NS(=O)(=O)c2cccc(F)c2)[C@@H](CO)O1)c1ccccc1 | nt | i | nt | nt | nt | nt | nt
Cc1cc2nc3c(=O)[nH]c(=S)[nH]c3nc2cc1NC(=O)C(F)(F)F | i | i | i | i | nt | 27 | i
O=C1c2ccccc2-c2onc3ccc(NCc4ccco4)c1c23 | i | nt | i | i | nt | 19 | i
CNS(=O)(=O)c1ccc2c3c(cccc13)C(=O)N2C | i | i | i | i | i | 32 | i
Cc1cc(=O)n(Cc2ccccc2)c2ccccc12 | i | i | i | i | i | i | nt
COc1ccc(NC(=O)N2C[C@@H](O)COC[C@H]3O[C@H](CC(=O)NC4Cc5ccccc5C4)CC[C@@H]32)cc1 | nt | i | nt | nt | nt | nt | nt
Oc1ccc(/C=N/N(c2ccccc2)c2ccccc2)cc1O | i | i | i | i | i | i | nt
CCOC(=O)c1cc(-c2cc(OC)c(OC)c(OC)c2)nc2c1c(=O)[nH]c(=O)n2Cc1ccccc1 | i | i | i | i | i | i | nt
COc1ccc(C2C(C(=O)c3cccs3)=C(O)C(=O)N2c2nncs2)cc1 (stereo unspecified) | i | nt | 64 | i | i | 55 | i
Cn1c(=O)cc(Nc2ccccc2)[nH]c1=O | i | i | i | i | i | i | nt
COc1ccc2c3c([nH]c2c1)[C@@H](CO)N(C(=O)Nc1ccc(F)cc1)CC31CN(S(=O)(=O)c2ccccc2)C1 | nt | i | nt | nt | nt | nt | nt
SMILES | HDAC3 inhib | Casp6 inh | C-LANA FP | N-glyco inh | NSD2 HMT inh | Keap1-Nrf2 PPI | Keap1 Kelch bind | others
CCOc1ccc(Nc2nc(Cc3nnc(SCC(=O)NC4CCCCC4)n3C)cs2)cc1 | i | nt | i | i | i | i | nt
CCOC(=O)CSc1ncnc2c1nnn2-c1ccc(F)cc1 | i | nt | i | i | i | i | nt
Fc1ccc(C2=CC(c3ccc(Br)o3)n3ncnc3N2)cc1 (stereo unspecified) | i | nt | 64 | i | nt | 36 | i
CCCCNC(=S)Nc1ccc(OC)nc1 | ? | i | i | i | i | 12 | i
CCN1[C@@H]2c3ccc(-c4ccc(OC)cc4)c(=O)n3C[C@@H]2[C@@H](CO)[C@@H]1C(=O)NC1CCC1 | nt | i | nt | nt | nt | nt | nt
CCC(=O)Oc1ccc2c(c1)O/C(=C\c1ccco1)C2=O | i | 59 | i | i | i | i | nt | DNA intercal 2=i
Cc1noc(C)c1NC(=O)Nc1ccc2c(c1)C(=O)N([C@H](C)CO)C[C@H](C)[C@H](CN(C)CC1CCCCC1)O2 | nt | i | nt | nt | nt | nt | nt
CN(C)CCNC(=O)c1ccccc1-c1cc2ccccc2c(=O)o1 | i | i | i | i | i | i | nt
COC(=O)c1ccccc1NC(=O)CCS(=O)(=O)c1ccc(Br)cc1 | nt | i | i | i | i | i | nt | DNA intercal 2=i
COc1ccc(NC(=O)CSc2nc3ccccc3c(=O)n2CCC(=O)N2CCCCC2)cc1 | i | nt | i | i | i | i | nt
CCOc1ccc2noc3c2c1C(=O)c1ccccc1-3 | i | nt | i | i | nt | 21 | i
C[C@H](CO)N1C[C@H](C)[C@@H](CN(C)S(C)(=O)=O)Oc2ccc(NC(=O)CCN3CCOCC3)cc2CC1=O | nt | i | nt | nt | nt | nt | nt
O=C(O)CCCCCn1c(SCC(=O)c2ccc(O)c(O)c2)nc2ccsc2c1=O | i | nt | i | i | 91 | i | nt | DNA intercal 2=i;AlphaScreen art=i
CSc1ccc(/C=N/Nc2cccc(C(=O)O)c2)cc1 | nt | nt | 78 | i | 99 | i | nt | DNA intercal 2=i
CC1=NN(c2cccc(C(=O)O)c2)C(=O)/C1=C\C=C\c1ccco1 | i | nt | 92 | i | + | i | nt | DNA intercal 2=i;AlphaScreen art=7.2µM
C[C@@H]1CN([C@@H](C)CO)C(=O)c2cc(NC(=O)CCCN(C)C)ccc2O[C@@H](C)CCCCO[C@H]1CN(C)S(=O)(=O)c1ccccc1 | nt | i | nt | nt | nt | nt | nt
O=C(O)C1Nc2ccc(Br)cc2C2C=CCC12 (stereo unspecified) | i | nt | 69 | i | nt | i | nt | DNA intercal 2=i
Cc1ccc(S(=O)(=O)Nc2ccccn2)c(C)c1 | nt | i | nt | i | i | nt | nt
CC1(C)CC(=O)C2=C(C1)OC(N)=C(C#N)C2c1ccccc1[N+](=O)[O-] (stereo unspecified) | i | i | i | i | i | 25 | i
C/C=C/c1ccc2c(c1)O[C@@H](CN(C)C(=O)Cc1cccnc1)[C@H](C)CN([C@@H](C)CO)S2(=O)=O | nt | i | nt | nt | nt | nt | nt
O=C1/C(=C/c2ccco2)Oc2c1ccc(O)c2CN1CCCCC1 | i | nt | 66 | i | i | i | nt | DNA intercal 2=30µM
